From PubChem
An excerpt weighted towards active compounds, which were near 2.4% of everything screened.
TRAIL sens C8: sensitizes caspase-8 expressing cells to TRAIL; inhibition (viability loss, TRAIL sensitization), % at 10 µM; NB7+C8 cells + TRAIL, ATPlite viability luminescence; 360,000 tested, 1% active; AID 624354;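 active means compounds causing at least 50% loss of cell viability in the single-dose screen, relative to plate controls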
HSF1 inh: HSF1 inhibition. activity change, negative = inhibition, % at 7.5 µM (by protocol). NIH3T3-HGL HSE-luciferase, MG132-induced, luminescence 8 h; hits give low values. 300,000 tested, 0.77% active;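 active means more than half of replicate wells show activity change below -50%, luminescence cut by over half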;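 further: luciferase reports HSF-1 transcriptional activity via heat shock element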
HSP90 refold inh: inhibitors of HSP90 luciferase refolding in rabbit reticulocyte lysate; luciferase refolding luminescence, 3 h; inhibition, % at 5.6 µM; 290,000 tested, 0.91% active; AID 1789;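 active means inhibition above the screen-wide mean plus 3 SD, computed separately per campaign, cut at about 16% in these data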;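 further: inhibitors lower the luminescence because luciferase stays unfolded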
PPC-1+TRAIL kill: compounds killing PPC-1 cancer cells with TRAIL present (potentiator screen, no TRAIL-free arm); PPC-1 cells + TRAIL, ATPLite viability luminescence; AID 1443; cell killing (% activity), % at 4 µM or 5 µM; 220,000 tested, 0.41% active;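 active means cell killing above 50% in the first pass at 4 µM, then a duplicate retest at 5 µM averaging 50% or more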
STAT3 inh-1: STAT3 signaling inhibition. U3A cells, IL-6 STAT3-luciferase reporter, luminescence; host cell line lacks STAT1. 190,000 tested, 0.89% active. AID 862. inhibition, % at 5.5 µM;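 active means inhibition above the mean inhibition across all screened compounds plus 3 SD, cut at about 44% in these data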
STAT1 blocker: reduces IFN-gamma driven STAT1 reporter signal; NIH 3T3 STAT1-luciferase reporter, luminescence; inhibition, % at 5.5 µM; 200,000 tested, 0.35% active; AID 920;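 active means inhibition above a set limit, the mean inhibition across all tested compounds plus 3 SD, cut at about 34% in these data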
STAT3 inh-2: confirmation of STAT3 signaling inhibitors; shares compounds with STAT3 inh-1; U3A cells, IL-6 STAT3 luciferase reporter, luminescence; cell line lacks STAT1; inhibition, % at 5.7 µM; 1,200 tested, 45% active; AID 1265;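 active means inhibition above the hit cutoff computed for the primary STAT3 screen, cut at about 44% in these data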
NFkB inh 2: counter-screen for STAT3 inhibitors: NF-kappaB inhibition | inhibition, % at 5.7 µM | shares compounds with STAT3 inh-1 | 1,200 tested, 36% active | AID 1308 | HEK293T NF-kB luciferase reporter, TNF-alpha induced;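 active means inhibition above the mean of solvent-only control wells plus 3 SD, cutoff set per campaign, cut at about 13% in these data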
STAT1 inh 2: STAT1 inhibition in STAT3 inhibitor counter-screen. shares compounds with STAT3 inh-1. NIH 3T3 STAT1-luciferase reporter, IFN-gamma induced, luminescence. inhibition, % at 5.7 µM. 1,200 tested, 27% active;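 active means inhibition above the mean plus 3 SD of solvent-only control wells, limit set per screening run, cut at about 16% in these data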
A number is an active result; n = inactive; x = not tested or not shown.

SMILES	TRAIL sens C8	HSF1 inh	HSP90 refold inh	PPC-1+TRAIL kill	STAT3 inh-1	STAT1 blocker	STAT3 inh-2	NFkB inh 2	STAT1 inh 2
Cc1ccccc1OCCCCn1cnc2ccccc21	n	x	n	n	60.6	n	52.0	n	n
Cc1cc(C(=O)CSc2nc3ccccc3c(=O)n2C)c(C)n1Cc1ccc2c(c1)OCO2	n	n	n	n	58	n	76	28	25
COc1cccc(Nc2nc(C(N)Cc3ccccc3)cs2)n1 (stereo not given)	n	x	x	x	x	x	x	x	x
CCOc1ccc(-n2c(-c3ccccc3)c[n+]3c2CCCCC3)cc1	n	n	n	n	74.5	n	76.4	n	24.5
CCOC(=O)c1nnn2c1nc(SCC(C)=O)c1ccccc12	n	n	n	n	x	x	x	x	x
O=C(Nc1nc(-c2ccc(S(=O)(=O)N3CCCC3)cc2)cs1)c1cccs1	n	x	n	n	47	n	n	n	17
CN1CCN(C(=O)c2cccc3c(-c4ccc(F)c(F)c4)coc23)CC1	n	x	x	x	x	x	x	x	x
O=S(=O)(c1ccccc1)N1CCC(O)(CSc2ccc(Cl)cc2)CC1	n	n	n	n	76	n	47	17	n
O=C(Nc1ccc(F)c(F)c1)c1ccc(F)c(S(=O)(=O)N2CCOCC2)c1	x	n	n	n	46	n	n	n	n
Cc1cc(-c2cn3ccccc3n2)c(C)n1-c1ccccc1	64	n	n	n	58	n	n	n	n
COc1ccc(Nc2oc(COc3ccc(Cl)cc3)nc2C#N)cc1	n	n	n	n	47	n	n	n	n
O=C(CCCN1C(=O)S/C(=C\c2ccccc2)C1=O)NNC(=O)c1ccccc1O	n	n	n	n	64	n	56	35	n
Cn1c(N=Nc2ccccc2)nc2ccccc21	93	n	42	85	51	n	n	n	n
COc1ccc2sc(-c3ccc(S(C)(=O)=O)cc3)c(-c3ccc4c(c3)OCCO4)c2c1	n	x	x	x	x	x	x	x	x
COc1ccc2oc(=Nc3ccc(C(=O)O)cc3)c(C(=O)NCc3ccco3)cc2c1	n	n	n	n	n	n	x	x	x
COC(=O)c1nn(-c2ccc(-c3ccccc3)cc2)cc1O	58	n	n	n	74	n	n	n	n
Cn1nc(C(C)(C)C)cc1C(=O)NCc1ccc(N2CCCC2=O)cc1	n	n	n	n	59	n	63	29	33
CC(=O)NC(=S)Nc1ccc(-c2nc3ccc(C)cc3s2)cc1	n	x	n	n	n	n	x	x	x
CCNC(=O)C1CCCN(C(=O)c2cccc(C#N)c2)CC1 (stereo not given)	n	x	x	x	x	x	x	x	x
CCn1cc([N+](=O)[O-])c(C(=O)Nc2nc(-c3ccc(C)c(C)c3)c(C)s2)n1	n	n	n	n	45	n	n	n	n
Cc1ccc(CNC(=O)c2cc3c(C)nc4ccccc4c3o2)cc1	n	n	n	n	54	n	n	n	24
COc1ccc(Nc2cc(C)c3c(O)cccc3n2)cc1	n	n	n	n	x	x	x	x	x
COc1cccc2cc(-c3nnc(-c4ccccc4)o3)c(=O)oc12	n	-57.4	n	x	46.2	n	n	n	n
Fc1ccc(Cn2cnc3ccccc32)cc1	n	n	n	n	n	n	x	x	x
CC(=O)c1cccc(N=c2scc(-c3ccc(S(=O)(=O)N4CCOCC4)cc3)n2CCO)c1	n	n	n	n	75.2	n	77.5	26.9	25.3
SMILES	TRAIL sens C8	HSF1 inh	HSP90 refold inh	PPC-1+TRAIL kill	STAT3 inh-1	STAT1 blocker	STAT3 inh-2	NFkB inh 2	STAT1 inh 2
Cc1ccc(OCC(=O)Nc2cccc(-c3nnc(-c4ccccc4)o3)c2)c(C)c1	n	n	n	n	n	n	x	x	x
c1ccc(OCCn2cnc3ccccc32)cc1	n	n	n	n	n	n	x	x	x
O=C(CN1CCC(c2nc3ccccc3s2)CC1)NCc1cccs1	n	n	n	n	46	n	n	n	n
COc1ccc(NC(=O)C2Cc3c(-c4cccc(F)c4)ccnc3O2)cc1OC (stereo not given)	n	x	x	x	x	x	x	x	x
CC(=O)c1cccc(NC(=O)Cn2cc3c(n2)CCCC3)c1	n	n	n	n	n	n	x	x	x
COC(=O)c1ccc(-c2nc3ccc(C)cc3o2)cc1	n	n	n	n	68	n	n	n	n
Cc1ccc(/C=N/Nc2nc(Cl)c(Cl)cc2Cl)s1	n	n	n	n	n	n	x	x	x
Clc1ccc(CSc2nnc(Cn3cnc4ccccc43)o2)cc1	n	n	n	n	63	n	45	n	n
Nc1nc(SCc2ccccc2)cc(SCc2ccccc2)n1	n	x	x	x	x	x	x	x	x
CC(C)Oc1ccc(C(=O)Nc2nnc(SCC(=O)N3CCOCC3)s2)cc1	98	n	16	94	70	n	74	57	50
O=C(Nc1nc(-c2ccc(S(=O)(=O)N3CCOCC3)cc2)cs1)c1ccccc1	n	n	n	n	50	n	44	18	24
Cc1ccc(C(=O)Nc2ccc(N3CCN(C)CC3)cc2)cc1	n	n	n	x	x	x	x	x	x
C#CCn1cc(CNC[C@H]2O[C@@H](n3cnc4c(=O)[nH]c(N)nc43)[C@H](O)[C@@H]2O)c2ccccc21	n	x	x	x	x	x	x	x	x
O=C(Nc1nc(-c2cc3ccccc3o2)cs1)c1ccc(S(=O)(=O)N2CCCC2)cc1	n	n	n	n	57.5	n	77.4	24.9	20.1
N#Cc1cc2c(nc1SC1CC(=O)N(c3ccccc3)C1=O)CCC2 (stereo not given)	n	x	n	n	64	n	n	41	n
CCOC(=O)C1CCCCN1C(=O)CCc1c(C)nc2cc(-c3ccccc3)nn2c1C (stereo not given)	n	n	n	n	49	n	n	n	n
O=C(COC(=O)c1n[nH]c2ccccc12)Nc1ccc(S(=O)(=O)N2CCCC2)cc1	n	x	n	n	71	n	51	n	n
Cc1cccc2cc(-c3ccccc3)c(-c3ccccc3)c[n+]12	n	n	n	n	46	n	n	n	n
COC(=O)[C@]12CCCCC=C1N(Cc1cccc3ccccc13)C(=O)[C@H](CC(=O)NCc1cccs1)C2	n	x	x	x	x	x	x	x	x
CCSc1nnc(NC(=O)CSc2nc3c(cc2C#N)CCCC3)s1	n	n	n	n	n	n	x	x	x
O=C(N/N=C/c1ccc(Cl)cc1)c1ccc2c(c1)OCO2	n	n	n	x	x	x	x	x	x
